From PubChem
MsrA inh = inhibits bovine methionine sulfoxide reductase A; 360,000 compounds, 0.75% hits; purified bovine MsrA, absorbance read-out; AID 651718; inhibition, % at 15.5 µM;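 also: 0% = vehicle wells with enzyme and 100% = reference inhibitor wells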
PKA-R2B activ = activates the human PKA-R2B holoenzyme complex. P22694+P31323. PKA-R2B holoenzyme dissociation, Cy5-IP20 fluorescence polarization; R2B truncated from residue 108, S112A mutant; 0% DMSO only, 100% 113 µM cGMP. activation, % at 11.4 µM. 340,000 compounds, 0.079% hits. AID 504700;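 active = activation above a cutoff set at the mean over all compounds plus 3 SD, cut at about 18% in these data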;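 also: higher means more holoenzyme dissociation and a rise in polarization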
Target sequence (P31323 whole entry, looked up, other chains not shown, the tested form may be a part): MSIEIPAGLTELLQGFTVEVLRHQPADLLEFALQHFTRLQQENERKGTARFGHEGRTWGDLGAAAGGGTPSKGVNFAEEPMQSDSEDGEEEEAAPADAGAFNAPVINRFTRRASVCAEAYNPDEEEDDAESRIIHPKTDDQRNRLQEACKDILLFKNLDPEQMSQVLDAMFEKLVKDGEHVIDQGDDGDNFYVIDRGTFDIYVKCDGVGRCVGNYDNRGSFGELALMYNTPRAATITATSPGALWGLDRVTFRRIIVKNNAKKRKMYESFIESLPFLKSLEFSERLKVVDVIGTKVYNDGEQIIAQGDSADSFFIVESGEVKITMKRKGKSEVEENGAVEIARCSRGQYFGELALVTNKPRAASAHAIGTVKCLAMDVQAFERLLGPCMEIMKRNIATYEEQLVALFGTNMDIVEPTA
PKA-R1A act = PKA-R1A complex activation. PKA-R1A dissociation, Cy5-IP20 fluorescence polarization; scaled: DMSO 0%, 113 µM cGMP 100%. 340,000 compounds, 0.083% hits. activation, % at 11.4 µM. P00514+P68181. AID 504707;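 active = percent activation above the mean of all tested compounds plus 3 SD, cut at about 19% in these data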;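 also: higher means more PKAc released from R1A so a rise in polarization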
bovine MsrA act = activates bovine MsrA enzyme | purified bovine MsrA, absorbance read-out | activation, % at 10.6 µM | 360,000 compounds, 0.3% hits; in the data active = activation above about 7.5%;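 also: 0% = vehicle and 100% = reference activator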
MsrA inh confirm = confirmation of bovine MsrA inhibitors | inhibition, % at 15.5 µM | 2,300 compounds, 41% hits | AID 651822 | shares compounds with MsrA inh | purified bovine MsrA, absorbance read-out;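 also: coupled to thioredoxin reductase with NADPH and selenocystamine and DMSO as substrate; 0% = vehicle only and 100% = full effect of reference inhibitor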
Active calls of the source: *; . = not tested or not shown. Only some compounds are listed: those with a hit (about 1.1% of all), similar ones and a draw of the others. Rule as the data show it, unless noted: active = inhibition above about 4.5%; inactive = the rest.

SMILES	MsrA inh	PKA-R2B activ	PKA-R1A act	bovine MsrA act	MsrA inh confirm
CC1(C)CC(=O)C2=C(C1)Nc1ccccc1NC2c1cccnc1 (stereo unspecified)	5.4*	1	10	-13	4
Cc1ccc(/C=N/Nc2ccc(Cl)nn2)cc1	1	-3	-7	2	.
COc1ccc(/C=C(\C#N)C(=O)N2COCC2(C)C)cc1	5.1*	14	1	-2	3
Cc1ccc(NC(=O)/C(C#N)=C/c2cccs2)c(C)c1	1	-5	8	2	.
COc1ccc(-n2c(SCC(=O)NCc3ccco3)nc3sc4c(c3c2=O)CCN(C)C4)cc1	3	10	-7	-5	.
COc1ccc(NC(=O)c2sc3nc(N4CCOCC4)c4c(c3c2N)CC(C)(C)OC4)cc1	0	-1	5	-3	.
O=C(N/N=C/c1cn(-c2cccs2)nc1-c1ccccc1)c1ccccc1Br	6.5*	-9	-7	-3	2
CCc1nc2c(OCC3COc4ccccc4O3)cccn2c1N(C)C(=O)c1ccc(OC)cc1 (stereo unspecified)	-2	.	.	0	.
O=C(NN=Cc1ccc(F)cc1)c1ccccc1NS(=O)(=O)c1cccs1	1	5	6	-5	.
O=C(O)CCCNC(=O)/C(=C\C=C\c1ccccc1)NC(=O)c1ccccc1Cl	5.8*	-6	-11	1	3
O=C(N/N=C\c1c[nH]c2ccccc12)c1ccc(O)cc1	5.3*	1	9	-5	4
O=C(O)CC1S/C(=N\N=C/c2ccccc2)N(c2ccc(O)cc2)C1=O (stereo unspecified)	0	15	-3	-3	.
O=C(NCCc1ccc(F)cc1)c1coc(=O)c(Br)c1	6.0*	-3	5	3	4.8*
C=CCN=Cc1c(C)[nH]n(-c2ccccc2)c1=O	1	-1	-6	0	.
O=C(NCc1ccccc1)[C@H]1CCCN1C(=O)[C@H]1CCCN1C(=O)c1cccc(F)c1	-1	.	.	.	.
CC1Sc2ccc(C#N)cc2N(Cc2cccc(C(F)(F)F)c2)C1=O (stereo unspecified)	5.4*	.	.	-1	3
c1ccc(C[C@H]2CN=C(Nc3ccccc3)N2CC2CCCC2)cc1	0	.	.	-9	.
CC(=O)N1CCN(c2ccc(N3CCN(Cc4ccccc4)[C@@H](C)C3)c(C)c2)[C@H](C)C1	1	.	.	.	.
O=C(N/N=C/c1cccs1)c1cccc2cc[nH]c12	5.2*	1	2	-7	4
Cc1ccc(/C(N)=N/OC(=O)CCCc2ccccc2)cc1	1	-5	-3	0	.
S=C1NC[C@H](Cc2ccccc2)N1CC1CCN(CCCC2CCCCC2)CC1	0	.	.	.	.
O=C(O)c1ccccc1NS(=O)(=O)c1ccc(NN=Cc2ccccc2F)c([N+](=O)[O-])c1	5.3*	23*	4	-7	3
Cc1ccc(C2/C(=C(\O)c3c(C)nc4c(C)cccn34)C(=O)C(=O)N2CCN(C)C)o1 (stereo unspecified)	0	3	5	-1	.
O=C(N/N=C/C=C/c1ccc([N+](=O)[O-])cc1)c1cccs1	2	0	-1	-1	.
COc1ccccc1/C=N/NC(=O)c1ccc2c(c1)OCO2	2	7	-3	5	.
SMILES	MsrA inh	PKA-R2B activ	PKA-R1A act	bovine MsrA act	MsrA inh confirm
O=C(Nc1ccc(Cl)cc1)OC[C@@H]1CSCCS(=O)(=O)N1	1	.	.	.	.
C[C@H]1[C@@H]2C[C@@]3(O[C@H](c4ccc(C(F)(F)F)cc4)N=C3C[C@@H]1c1ccccc1)N(Cc1ccncc1)C2=O	0	.	.	.	.
O=C(CN1C(=O)S/C(=C\c2ccccc2)C1=O)NC1CCS(=O)(=O)C1 (stereo unspecified)	5.3*	-8	-9	-2	4
N#Cc1ccc(C(=O)NCC2CCN(C(=O)C(=O)c3cccs3)CC2)cc1	1	.	.	.	.
CCCN(CCC)Cc1cc(=O)oc2ccccc12	0	.	.	.	.
COc1cc(NC(=O)/C=C/c2ccccc2)c(C(=O)O)cc1OC	4.7*	-18	-25	-15	3
Cc1cc(/C=C(\C#N)C(=O)O)c(C)n1CC1CCCO1 (stereo unspecified)	5.2*	6	-2	-1	6.2*
O=C(O)c1ccc(NS(=O)(=O)c2ccc3c(c2)C(=O)c2ccccc2C3=O)cc1	24*	.	.	-8	15*
Cc1ccc(-c2nc(=S)c3c(n2CC2CCCO2)CC(C)(C)OC3)cc1 (stereo unspecified)	4.9*	-11	2	-10	4
CCc1c(-c2ccccc2F)ncn1CCc1ccccc1OC	0	.	.	.	.
O=C(Nc1ccc(C(=O)O)cc1)/C(=C\c1ccco1)NC(=O)c1ccco1	4.8*	-9	0	-5	4.9*
C[C@@H]1ON(C)[C@H]2C[C@H]3c4cc(-c5ccccc5)ccc4CCN3C[C@@H]12	0	.	.	.	.
C[C@@H]1CN([C@@H](C)CO)C(=O)CCCn2cc(nn2)CO[C@H]1CN(C)C(=O)Nc1ccc(-c2cccs2)cc1	1	.	.	.	.
Cc1cc(=O)[nH]c(N/N=C/c2ccc(O)c(O)c2)n1	4	1	-3	-6	.
O=C(O)CSc1nc2sc3c(c2c(=O)n1-c1ccccc1)CCC3	5.0*	1	0	-5	1
CCn1c(-c2ccc(C)cc2)n[nH]c1=S	0	-3	-10	-4	.
Fc1cccc(/C=N/Nc2cc(N3CCOCC3)ncn2)c1	4.9*	1	9	-3	3
CC(C)(C)OC(=O)N1CCC(NC(=O)c2nc[nH]c2C(=O)NCc2ccccc2)CC1	1	-8	1	1	.
NC1(N2SC(S)=C3CCCC=C32)CCCCC1	-1	.	.	.	.
Cc1ccc(/C=N/NC(=O)c2ccccn2)s1	4.9*	4	-2	-3	5.2*
O=c1cc2[nH]c3ccccc3c(=O)n2nc1-c1ccccc1	4.9*	7	-3	-6	1
COc1ccc2[nH]c(C(=O)N/N=C/c3ccc(OC)c(O)c3)cc2c1	7.5*	3	1	-4	7.8*
CC(C)c1c(C(=O)N/N=C/c2ccco2)nnn1-c1nonc1N	3	-1	-2	-3	.
c1ccc2nc(-c3nc4ccccc4[nH]3)ccc2c1	5.0*	0	3	-4	4.7*
O=C(Cc1c[nH]c2ccccc12)Nc1ccc(Nc2cccnc2)c(-c2ccc(-c3ccccc3)cc2F)c1	3	.	.	.	.
Cc1ccc(/C=N/NC(=O)c2nnn(-c3nonc3N)c2C(C)C)o1	4.8*	0	-3	-3	4.8*
COc1ccc(NS(=O)(=O)c2cc(-c3cnc(C4CC4)o3)ccc2C)cc1	11*	-9	7	-3	7.2*
CCCCc1cc(=O)oc2cc(C)cc(OC(C)C(=O)NCc3ccccn3)c12 (stereo unspecified)	6.4*	1	-4	-3	0
O=C(N/N=C/c1ccc(-c2ccccc2C(=O)O)o1)c1cccs1	6.8*	5	2	-5	4.6*
